Consider 40 compounds from PubChem BioAssay (EPA / NIEHS).

Results filed as inconclusive are left out. Active and inactive are the calls of the source. How the source made its calls: active means hit-call score of the fitted dose curve at least 0.9, where 1 is the maximum; inconclusive means response in the unintended direction; inactive means score below 0.9.

Sequence of Peroxisome proliferator-activated receptor gamma (Homo sapiens) (P37231 whole entry, looked up, the tested form may be a part): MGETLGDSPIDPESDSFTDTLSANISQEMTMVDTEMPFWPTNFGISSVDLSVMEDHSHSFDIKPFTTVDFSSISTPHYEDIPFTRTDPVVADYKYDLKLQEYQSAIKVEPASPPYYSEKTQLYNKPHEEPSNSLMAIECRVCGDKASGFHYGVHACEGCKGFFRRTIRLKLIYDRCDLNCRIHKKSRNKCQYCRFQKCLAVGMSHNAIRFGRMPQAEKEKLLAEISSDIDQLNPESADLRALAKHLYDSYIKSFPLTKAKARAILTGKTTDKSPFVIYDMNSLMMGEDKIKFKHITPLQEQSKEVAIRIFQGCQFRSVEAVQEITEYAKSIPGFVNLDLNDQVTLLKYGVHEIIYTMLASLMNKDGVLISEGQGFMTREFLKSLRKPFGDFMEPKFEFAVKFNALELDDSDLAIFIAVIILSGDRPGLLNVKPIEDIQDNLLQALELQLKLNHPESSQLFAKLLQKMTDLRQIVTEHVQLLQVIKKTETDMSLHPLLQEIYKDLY

The target of this experiment is Peroxisome proliferator-activated receptor gamma (Homo sapiens) (UniProt P37231). The experiment is described as follows: OT_PPARg_PPARgSRC1_0480: Odyssey Thera (OT) 8-hour Protein-Complementation Assay for Peroxisome Proliferator-activated Receptor Gamma / SRC-1 Co-activator (AID 2283387).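 Further: nuclear to cytoplasmic split Venus YFP fluorescence ratio reporting PPARg SRC-1 interaction.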 As to the method:
OT_PPARg_PPARgSRC1_0480 is a cell-based assay that uses HEK293T, a human kidney cell line, with measurements taken at 8 hours after chemical dosing in a 384-well plate.OT_PPARg_PPARgSRC1_0480 is one of one assay component(s) measured or calculated from the OT_PPARg_PPARgSRC1_0480 assay. It is designed to make measurements of protein fragment complementation, a form of binding reporter, as detected with fluorescence intensity signals by Protein-fragment Complementation technology.Data from the assay component OT_PPARg_PPARgSRC1_0480 was analyzed into 1 assay endpoint. This assay endpoint, OT_PPARg_PPARgSRC1_0480, was analyzed in the positive analysis fitting direction relative to DMSO as the negative control and baseline of activity. Using a type of binding reporter, measures of receptor for gain-of-signal activity can be used to understand the binding at the pathway-level as they relate to the gene PPARG. Furthermore, this assay endpoint can be referred to as a primary readout, because the performed assay has only produced 1 assay endpoint. To generalize the intended target to other relatable targets, this assay endpoint is annotated to the nuclear receptor intended target family, where the subfamily is non-steroidal.
The OT PPARg/SRC-1 assay assessed receptor-chemical interactions using a rapidly maturing, intensely fluorescent mutant of YFP known as Venus, rationally dissected into two separate fragments. The fragments were obtained as follows: first, fragments coding for YFP1 and YFP2 (corresponding to amino acid residues 1-158 and 159-239 of the full length YFP, respectively) were generated by oligonucleotide synthesis (Blue Heron Biotechnology), and then PCR mutagenesis was used to generate the mutant fragments IFP1 and IFP2. Fusion constructs were transfected into HEK293T cells with a (Gly4Ser)2 linker between the PPARg/SRC-1 and YFP fragment genes to facilitate complementation when interacting proteins bring fragments into close proximity. The construct is transiently transfected in HEK293T cells 48 hours prior to treatment with test compounds. Cells are seeded into optical quality 384-well poly-D-lysine coated plates in MEM alpha medium (Invitrogen) supplemented with 10 percent FBS (Gemini Bio-Products) 1 percent penicillin and 1 percent streptomycin, and grown in 37C incubator equilibrated to 5 percent CO2. Cells are allowed to adhere for 24 hours prior to treatment with compounds of interest or controls for 8 hours. Cells are fixed in 4 percent formaldehyde and stained with Draq5 (BioStatus) to identify cells and subcellular compartment boundaries prior to signal detection. 8 Images per well were acquired on an Evotec Opera at 2 wavelengths (488 and 635nm), and the ratio of fluorescence in the nucleus relative to fluorescence in the cytoplasm (N/C Ratio) in the 488nm channel was calculated for a minimum of 350 cells per image.
For `Nc1ccc(Cl)c(Cl)c1`, the call was inactive.
As to `CCC(=O)c1ccc(Cl)cc1`, the compound was called inactive.
Regarding `N#CCCCCC#N`, the compound was called inactive.
The result for `O=C(O)CCl` reads “inactive”; that for `Nc1cc(Cl)cc(Cl)c1`, “inactive”; that for `Cc1ccc(C)c2ccccc12`, “inactive”.
In the case of `CCc1cccc(C)c1N(C(=O)CCl)[C@@H](C)COC` it was “inactive”; in that of `CN(C)N`, “inactive”; in that of `CC1(C)[C@H](C(=O)O[C@H](C#N)c2cccc(Oc3ccccc3)c2)[C@@H]1C=C(Br)Br`, “inactive”.
Turning to `O=C1Nc2ccc(Cl)cc2C(c2ccccc2)=NC1O` (stereo not given), the call was inactive.
For the compound `Cc1ccc(OP(=O)(Oc2ccc(C)cc2)Oc2ccc(C)cc2)cc1` (tested in a mixture with another compound), the call was inactive.
For `CCOP(O)OCC`, the compound was classed as inactive.
The result for `c1cc[n+]2c(c1)-c1cccc[n+]1CC2` reads “inactive”.
On to `CCOP(=O)(OCC)Oc1ccc([N+](=O)[O-])cc1`, for which the compound was classed as inactive.
On to `Cc1cc(C)c(C2=C(OC(=O)CC(C)(C)C)C3(CCCC3)OC2=O)c(C)c1`, for which the compound was classed as inactive.
For `CCCCCCCCCCCCCCCC[N+](C)(C)C`, the call was inactive.
The result for `CC(C)C#N` reads “inactive”; that for `CCOP(=O)(OCC)OCC`, “inactive”.
Turning to `C=CCN(CC=C)C(=O)C(Cl)Cl`, the result was inactive.
Turning to `O=S(=O)(O)OOS(=O)(=O)O`, the outcome was inactive.
Consider `CC1CCCC1.[C-]#[O+].[C-]#[O+].[C-]#[O+].[Mn]`, for which the compound was classed as inactive.
Consider `O=C(NCNC(=O)NC1C(=O)NC(=O)N1CO)NC1C(=O)NC(=O)N1CO` (stereo not given), for which the compound was called inactive.
The result for `O=C(CCl)c1ccccc1` reads “inactive”.
In the case of `CN(C)C(=O)C(c1ccccc1)c1ccccc1`, the result was inactive.
As to `Oc1cc(Cl)ccc1Cl`, the compound was called inactive.
As for `C=CC(=O)OCC(CC)CCCC` (stereo not given), the compound was classed as inactive.
Regarding `O=C(NC(=O)c1c(F)cccc1F)Nc1ccc(Oc2ccc(C(F)(F)F)cc2Cl)cc1F`, the result was inactive.
`c1ccc(P(c2ccccc2)c2ccccc2)cc1`: the outcome was inactive.
In the case of `CC[N+](=O)[O-]` it was “inactive”; in that of `CC(C)c1ccc(O)cc1`, “inactive”; in that of `CCOC(=O)C1OC1(C)c1ccccc1` (stereo not given), “inactive”.
As to `O=C=Nc1ccccc1`, the outcome was inactive.
For `COc1cc(OC)nc(Oc2cccc(Oc3nc(OC)cc(OC)n3)c2C(=O)O)n1`, the outcome was inactive.
In the case of `CC(C)[C@@H](C(=O)O[C@@H](C#N)c1cccc(Oc2ccccc2)c1)c1ccc(Cl)cc1`, the compound was classed as inactive.
In the case of `CC(C)(O)C#N` it was “inactive”.
Take `CC(=O)c1cc2c(cc1C)C(C)(C)C(C)CC2(C)C` (stereo not given): the compound was classed as inactive.
Take `CC(C)(Cl)Cl`: the compound was classed as inactive.
The result for `CC(C)(c1cc(Cl)c(O)c(Cl)c1)c1cc(Cl)c(O)c(Cl)c1` reads “inactive”.
As to `O=P(O)(Oc1ccccc1)Oc1ccccc1`, the outcome was inactive.
In the case of `c1ccc2c(c1)CCCC2`, the result was inactive.
